Our source for the outcome values is PubChem BioAssay (NCATS).

Records with an inconclusive call do not appear. The source made the active and inactive calls. Calls come from the whole dose curve; as a rule, active = well fitted curve in either direction with a large enough effect (not every such curve was filed as active); inconclusive = small, poorly fitted or top-dose-only effect, or another doubt; inactive = flat fitted curve, though single readings scatter.

The target of this experiment is Mitogen-activated protein kinase 10 (Mus musculus) (UniProt Q61831). The experiment is described as follows: JNK3 AlphaScreen Assay (AID 530).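 Note: kinase came from lysate of stimulated human HepG2 cells.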 Particulars: JNK3 lysate, c-Jun phosphorylation; series mostly up to 57.1 µM. An excerpt: NIH Chemical Genomics Center [NCGC]
NIH Molecular Libraries Screening Centers Network [MLSCN]
The c-jun N-terminal kinase (JNK) family are serine/threonine protein kinases that phosphorylate c-jun, a component of the transcription factor […] (AP-1). JNK kinases are members of the mitogen-activated protein kinase family including the extracellular regulated kinases and p38 kinases. Three JNK genes (JNK 1, 2, and 3) have been identified in humans so far. JNK1 and JNK2 have a broad distribution and JNK3 is primarily found in neuronal tissues and cardiac myocytes.
JNK3 has been under consideration as a target for the treatment of neurodegenerative disorders. […] JNK pathway is also involved in pathological process in a mouse model of Parkinson's disease (Xia et al., 2001).
Given these potential tissue distributions and links to neuroprotection, JNK3 inhibitors should provide useful investigational tools to study the role of this kinase in several diseases including, arthritis, stroke, myocardial infarction, ischemic injury and Parkinson's disease.
A homogeneous AlphaScreen is developed to measure the activity of JNK3. AlphaScreen is a two bead-based proximity-dependent chemical energy transfer luminescent assay platform. The phosphorylation of a biotinylated c-jun substrate by JNK3 can be detected with an antibody raised against phosphorylated c-jun. This process brings streptavidin donor beads and Protein-A acceptor beads to within a proximity range of <200 nm, and subsequently lead a chemical luminescent reaction upon exciting donor beads with 680 nm laser excitation light. Inhibition of JNK3 activity by small molecules and subsequent decrease in the antibody binding to biotinylated c-jun could attenuate or abolish this chemical luminescent reaction.
Yang DD, Kuan CY, Whitmarsh AJ, Rincon M, Zheng TS, Davis RJ, Rakic P and Flavell RA (1997) Absence of excitotoxicity-induced apoptosis in the hippocampus of mice lacking the Jnk3 gene. Nature 389:865-870. [PMID: 9349820]
Herdegen T, Claret FX, Kallunki T, Martin-Villalba A, Winter C, Hunter T, and Karin M (1998) Lasting N-terminal phosphorylation of c-Jun and activation of c-Jun N-terminal kinases after neuronal injury. J.Neurosci. 18:5124-5135. [PMID: 9651196]
Xia XG, Harding T, Weller M, Bieneman A, Uney JB and Schulz JB (2001) Gene transfer of the JNK interacting protein-1 protects dopaminergic neurons in the MPTP model of Parkinson's disease. Proc.Natl.Acad.Sci.U.S.A. 98:10433-10438.
NCGC Assay Protocol Summary:
GST-cJun (1-79) (Stratagene, La Jolla CA, #205145) was biotnylated by PerkinElmer (PerkinElmer-BioSignalInc. Montreal, Canada) and was detectable by the streptavidin Donor beads. Anti-(phospho)cJun (Ser73) antibody was from UpState (Charlottesvilles, VA, #06-659). JNK3-containing lysates were generated from HepG2 cells and pre-activated by interleukin1-beta and tumor necrosis factor alpha. All reagents were stored at -20 C before using. Phosphorylated biotinylated-GST-cJun was recognized by Anti-(phospho)cJun (Ser73) antibody and this process brings acceptor and donor beads together. Therefore JNK3 phosphorylation of cJun can be measured by Alpha reading by EnVision (PerkinElmer, Boston, MA).
The composition of kinase buffer was (in mM) 20 tris- HCl (pH 7.6) 10 MgCl2, 1 DTT, and 0.1 Na3VO4 and 0.01% Tween-20. Beads were diluted in detection buffer containing (in mM) 20 tris-HCl (pH 7.7), 20 NaCl and 80 EDTA and 0.3% BSA. The assay was performed at room temperature. All compounds were screened as titrations from 0.6 nM to 46 uM final concentration. The assay was performed in 1536-well format (white solid bottom and untreated) as follows:
Sequence,Parameter,Value,Description
1,Reagent,3 uL,Biotin-GST-cJun, Anti-(phospho)cJun and pre-activated JNK3-containing lysates
2,Compound,23 nL,Final concentration was 0.6nM to 46uM
3,Time,15 minutes,Room Temperature
4,Reagent,1 uL,ATP final concentration 10uM
6,Reagent,0.5 uL,2ng/well bead mixture
[…]
Take `Oc1c(Br)cc(Br)cc1Br`: the result was inactive.

Regarding `CCCCCCCCCCCC[N+](C)(C)CCOc1ccccc1`, the result was inactive.

As for `O=C(CCl)c1ccc(Cl)cc1Cl`, the compound was classed as inactive.

As to `c1ccc2nc(N3CCNCC3)ccc2c1`, the compound was called inactive.

Regarding `C[C@H](N)[C@H](O)c1ccc(O)c(O)c1`, the result was inactive.

Take `Cc1ccc(O)cc1`: the result was inactive.

In the case of `COP(=O)(OC)OC=C(Cl)Cl`, the compound was classed as inactive.

With `CC(C)[N+](C)(CCC(C(N)=O)(c1ccccc1)c1ccccc1)C(C)C`, the compound was called inactive.

Take `COc1ccc(CN2CCNCC2)c(OC)c1OC`: the call was inactive.

Turning to `CCC(=O)O[C@H]1CC[C@H]2[C@@H]3CCC4=CC(=O)CC[C@]4(C)[C@H]3CC[C@]12C`, the call was inactive.

For the compound `C[C@@H]1C[C@@H]([C@H](O)CC2CC(=O)NC(=O)C2)C(=O)[C@@H](C)C1`, the result was inactive.

On to `CN(C)C(=S)SSC(=S)N(C)C`, for which the call was inactive.

With `O=C(CCCN1CCC(n2c(=O)[nH]c3ccccc32)CC1)c1ccc(F)cc1`, the result was inactive.

In the case of `O=C1NCN(c2ccccc2)C12CCN(CCCOc1ccc(F)cc1)CC2`, the result was inactive.

`COC(=O)C1=CCCN(C)C1`: the result was inactive.

As to `OC(c1ccccc1)(c1ccccc1)C1CCNCC1`, the result was inactive.

Regarding `COc1ccc(C(=O)N2CCCC2=O)cc1`, the compound was classed as inactive.

As for `CN1[C@@H]2CC[C@H]1CC(OC(=O)c1cc(Cl)cc(Cl)c1)C2` (stereo partly specified), the result was inactive.

In the case of `O=C(O)c1nn(Cc2ccc(Cl)cc2Cl)c2ccccc12`, the call was inactive.

For `CNC(=O)Oc1cccc2ccccc12`, the result was inactive.

On to `NC(=O)CN1CCCC1=O`, for which the result was inactive.
